# From PubChem BioAssay
# Values joined by “and” are separate entries in the source; they are usually repeats but may differ in a detail not shown here. Equal entries are not always repeated. Active and inactive are the calls of the source.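 How the source made its calls, unless noted: active means inhibition at or above 50% relative to wild type and mutant plate controls; inactive means inhibition below 50%.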
# What was measured:
# [1] = inhibitors of TNFa-induced NFkB p65 translocation, primary screen, imaging, HUVEC, MLSMR starter and 10KST1 sets (AID 438;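 active means inhibition above 20% together with a positive visual image hit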;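 further: compound added about 3h40 before a 20 min TNFalpha stimulation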;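 on inhibition: signal is the nuclear over cytoplasmic p65 intensity ratio per well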); conditions: HUVEC TNFa-induced p65 nuclear translocation; cell count: measured here: nuclei count (cytotoxicity indicator), at 2.08 µM; inhibition: at 2 µM, stronger effect = higher value, 0% TNFa-plus-vehicle, 100% no-TNFa wells
# [2] = inhibitors of mutant huntingtin aggregation, primary screen, imaging, exon1htt(103Q)mCFP cells, high-content imaging (AID 483;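 active means visual image review flags a hit and inhibition of aggregation exceeds 20%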;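 further: compound exposure lasted 3 days before fixation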;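 on nuclei count: percent of the per-plate median nuclei count of sample wells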); conditions: exon1htt(103Q)mCFP cell line, aggregate imaging, at 2 µM; inhibition of aggregation: stronger effect = higher value; nuclei count: measured here: cell count, toxicity
# [3] = inhibitors of E-selectin induction by TNFa, primary screen, imaging, HUVEC, immunofluorescence, MLSMR starter and 10KST1 sets (AID 487;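 active means visually confirmed hit in the image check and inhibition above 20%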;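 on inhibition: signal is fraction of cell area covered by stained E-selectin grains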;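 on nuclei count: 100% = median nuclei count of all wells on the same plate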); conditions: HUVEC TNFalpha-induced E-selectin immunofluorescence imaging, at 2 µM; inhibition: stronger effect = higher value; nuclei count: measured here: cell number, toxicity
# [4] = DUSP6 inhibitors restoring Erk phosphorylation by chemical complementation, primary imaging in DUSP6-transfected HeLa (AID 609;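 active means compounds giving at least 50% inhibition in the cell-based MKP-3 phosphatase rescue imaging test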;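 on inhibition: phospho-Erk level distribution per well compared with pooled transfected vehicle control wells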); conditions: HeLa MKP-3 transfected, phospho-Erk imaging KS statistic, at 10 µM, cells stimulated with TPA for 15 min
# [5] = target: Dual specificity protein phosphatase 6 (Homo sapiens) (UniProt Q16828); assay: as above; conditions: HeLa MKP-3 transfected, phospho-Erk imaging KS statistic; at 10 µM; stronger effect = higher value; cells stimulated with TPA for 15 min
# Dual specificity protein phosphatase 6 (Homo sapiens), sequence (Q16828 whole entry, looked up): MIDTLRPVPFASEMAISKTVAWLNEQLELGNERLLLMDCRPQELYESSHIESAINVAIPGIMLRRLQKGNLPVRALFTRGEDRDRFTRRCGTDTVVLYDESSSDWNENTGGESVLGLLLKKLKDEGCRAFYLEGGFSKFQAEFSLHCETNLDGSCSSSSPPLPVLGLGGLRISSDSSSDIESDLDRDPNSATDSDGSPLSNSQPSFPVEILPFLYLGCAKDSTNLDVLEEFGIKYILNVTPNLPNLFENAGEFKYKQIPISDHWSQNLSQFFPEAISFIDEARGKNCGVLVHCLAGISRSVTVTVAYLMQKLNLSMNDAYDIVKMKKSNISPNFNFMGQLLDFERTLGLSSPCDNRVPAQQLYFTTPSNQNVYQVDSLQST
# [6] = target: Voltage-gated potassium channel subunit beta-2 (Rattus norvegicus) (UniProt P62483); assay: KvBeta enzyme negative modulators, primary screen, biochemical, NADPH fluorescence (AID 622;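 active means fluorescence slope higher than the sample average by over 3 SD, cut at about -0.22 in these data, passing the limit was not always enough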;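 further: slope of raw intensity against log time taken from 70 to 1610 s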); conditions: recombinant KvBeta, 4-cyanobenzaldehyde reduction, at 10 µM, stronger effect = higher value
# Voltage-gated potassium channel subunit beta-2 (Rattus norvegicus), sequence (P62483 whole entry, looked up): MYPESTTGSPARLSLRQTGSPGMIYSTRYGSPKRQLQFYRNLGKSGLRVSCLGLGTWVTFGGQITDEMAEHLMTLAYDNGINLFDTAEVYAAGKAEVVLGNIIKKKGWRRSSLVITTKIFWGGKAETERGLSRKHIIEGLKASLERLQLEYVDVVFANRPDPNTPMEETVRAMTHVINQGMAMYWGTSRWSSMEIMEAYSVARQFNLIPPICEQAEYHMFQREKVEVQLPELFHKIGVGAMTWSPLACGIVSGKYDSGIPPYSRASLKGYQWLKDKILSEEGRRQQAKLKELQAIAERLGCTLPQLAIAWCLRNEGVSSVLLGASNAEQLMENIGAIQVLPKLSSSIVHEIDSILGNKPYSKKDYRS
# [7] = target: Voltage-gated potassium channel subunit beta-2 (Rattus norvegicus) (UniProt P62483); assay: KvBeta positive modulators, primary screen, biochemical, NADPH fluorescence (AID 623;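 active means NADPH fluorescence slope more negative than the mean of all samples by about 3 SD, 99.7% confidence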;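 further: fluorescence intensity change per second fitted from 20 to 320 s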); conditions: Recombinant KvBeta, NADPH fluorescence decrease slope, 10 min; at 10 µM; stronger effect = lower value
# [8] = target: Alpha-2C adrenergic receptor (Homo sapiens) (UniProt P18825); assay: modulators of alpha2C/GIRK thallium flux, primary screen, cell-based, HEK293 alpha2C/GIRK1/2 (AID 624;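 active means fluorescence slope after compound addition differing from the mean of all screened samples at 99.7% confidence, in either direction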;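 further: slope of fluorescence ratio to pre-addition baseline per second over 15 to 24 s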); conditions: thallium flux BTC fluorescence, at 10 µM, actives lie on both sides
# Alpha-2C adrenergic receptor (Homo sapiens), sequence (P18825 whole entry, looked up): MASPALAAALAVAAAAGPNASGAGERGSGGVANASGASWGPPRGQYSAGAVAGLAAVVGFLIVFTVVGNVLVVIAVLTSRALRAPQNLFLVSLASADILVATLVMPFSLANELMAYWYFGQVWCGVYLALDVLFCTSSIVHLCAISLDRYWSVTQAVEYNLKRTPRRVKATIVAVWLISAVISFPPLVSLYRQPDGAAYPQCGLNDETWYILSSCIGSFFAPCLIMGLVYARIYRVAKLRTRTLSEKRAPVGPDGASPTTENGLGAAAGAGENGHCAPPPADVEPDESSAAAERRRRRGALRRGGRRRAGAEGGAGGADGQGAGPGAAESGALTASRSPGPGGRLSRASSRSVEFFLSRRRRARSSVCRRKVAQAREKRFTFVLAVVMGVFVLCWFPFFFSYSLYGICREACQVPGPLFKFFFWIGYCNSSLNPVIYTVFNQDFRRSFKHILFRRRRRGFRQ
# [9] = inhibitors of larval lipid processing in zebrafish, primary screen, whole organism, PED6 fluorescence, gall bladder and intestine (AID 686;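 active means a full or partial loss of lipid-probe fluorescence in the fish gall bladder, intestine or both, judged by eye; inactive means no fluorescence loss, or compound toxic to the fish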;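 further: larvae 5 to 7 days old with five fish per well; signal comes from phospholipase A2 cleavage of quenched PED6 carried via bile; overnight exposure to compound and PED6 before scoring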); conditions: Zebrafish larvae PED6 lipid processing, fluorescence scoring; screened at 20 µM (by protocol)
# [10] = inhibitors of Chlamydomonas gravitaxis, primary screen, whole organism, Chlamydomonas reinhardtii, WT vs cilia-less mutant, absorbance, 96-well (AID 463189); conditions: OD600 absorbance, 2 days, at 10 µM, stronger effect = higher value;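 further: 0% = wild type cc124 cells in DMSO and 100% = ciliumless bld1 mutant cells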
# [11] = inhibitors of Sendai virus-induced IRF3 signaling, primary screen, TLR/RLR signaling modifier project, cell-based, Sendai virus stimulus, luciferase, 10K MLSCN set (AID 602276;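 active means inhibition at or above 50% at 10 µM; inactive means inhibition below 50%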;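 further: firefly luciferase from ISG56 promoter only with Renilla not read in this screen; 0% = Sendai virus plus DMSO and 100% = medium plus DMSO without virus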); conditions: HEK293 RL24 IRF3 luciferase reporter, at 10 µM, stronger effect = higher value
# [12] = inhibitors of poly I:C-induced TLR3 signaling, primary screen, cell-based, poly I:C stimulus, luciferase, 10K MLSCN set (AID 602277;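 active means inhibition of the reporter signal at or above 50%; inactive means inhibition below 50%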); conditions: HEK293-TLR3 RL24 IRF3 luciferase reporter, at 10 µM, stronger effect = higher value
# [13] = measured here: cell density z-score
# [14] = measured here: nuclear c-Myc green intensity z-score
# [15] = measured here: nuclear pErk red intensity z-score, stronger effect = higher value
Compound,cell count [1],inhibition [1],inhibition of aggregation [2],nuclei count [2],inhibition [3],nuclei count [3],"z-score [4, 13]","z-score [4, 14]","z-score [4, 15]",inhibition [5],fluorescence slope [6],NADPH fluorescence slope [7],slope [8],outcome [9],inhibition [10],inhibition [11],inhibition [12]
COC1=CC(=O)CC(C)C12Oc1c(Cl)c(OC)cc(OC)c1C2=O (stereo not given),555,-5% (inactive),6.9% (inactive),105%,-16.1% (inactive),122%,-1.48,-1.27,1.79,-8.38% (inactive),-0.459 (inactive),-3.3e-05 (inactive),0.00463 (inactive),inactive,-7.52% (inactive),22.1% (inactive),38.6% (inactive)
O=C(O)/C=C/c1ccc(O)c(O)c1,613,4% (inactive),8.3% (inactive),103%,-48.2% (inactive),116%,-0.618,-0.142,-0.455,10.2% (inactive),-0.453 (inactive),-6.6e-05 (inactive),0.00437 (inactive),inactive,-2.7% (inactive) and 27.7% (inactive),8.79% (inactive),43.2% (inactive)
CN1CCC(=C2c3ccccc3C=Cc3ccccc32)CC1,599,-6% (inactive),-5.2% (inactive),104%,-80% (inactive),131%,0.654,1.45,-1.1,9.37% (inactive),-0.438 (inactive),-6.6e-05 (inactive),0.00408 (inactive),inactive; toxic,12% (inactive) and 38.6% (inactive),18.4% (inactive),46.7% (inactive)
CN(C=C1C(=O)CC(C)(C)CC1=O)CCN1CCNCC1,624,-4.9% (inactive),-3.7% (inactive),97.1%,-43.7% (inactive),121%,-0.672,-0.802,1.89,-1.98% (inactive),-0.519 (inactive),-5.2e-05 (inactive),0.00485 (inactive),inactive,6.8% (inactive),14.6% (inactive),16.6% (inactive)
COC(=O)c1cccc(Nc2cc(C)nc(-c3ccccc3O)n2)c1,614,-12.4% (inactive),-1% (inactive),92.7%,-86.5% (inactive),118%,-0.273,0.157,-0.334,9.91% (inactive),-0.279 (inactive),-1.2e-05 (inactive),0.00663 (inactive),inactive,5.5% (inactive),-10.3% (inactive),-37.2% (inactive)
CCCC(=O)N(Cc1cc2ccccc2[nH]c1=O)c1ccccc1OC,429,-16.8% (inactive),-1.6% (inactive),94.8%,-133% (inactive),166%,1.04,-0.344,-0.503,17.7% (inactive),-0.364 (inactive),-8.5e-06 (inactive),0.00461 (inactive),inactive,27.4% (inactive),12% (inactive),14.8% (inactive)
OCCNC1=NCCN1,552,-6.3% (inactive),28.8% (active),104%,-4.8% (inactive),146%,-0.706,-1.05,0.931,-3.98% (inactive),-0.523 (inactive),-7.4e-05 (inactive),0.00539 (inactive),inactive,-5.29% (inactive),17.3% (inactive),20.3% (inactive)
C[C@@H]1C[C@H]2[C@@H]3CCC4=CC(=O)C=C[C@]4(C)[C@@]3(F)[C@@H](O)C[C@]2(C)[C@H]1C(=O)CO,647,-8.8% (inactive),0% (inactive),59.5%,-68% (inactive),134%,1.14,0.339,-1.14,31.1% (inactive),-0.536 (inactive),-9.8e-05 (inactive),0.00544 (inactive),inactive,4.88% (inactive),-17.5% (inactive),-9.26% (inactive)
Cc1cccc(C)c1NC(=O)C1CCCCN1C (stereo not given),662,-8.2% (inactive),-22% (inactive),108%,-104% (inactive),139%,1.2,-0.238,0.358,3.45% (inactive),-0.488 (inactive),-4.1e-05 (inactive),0.00459 (inactive),inactive,3.16% (inactive),12.7% (inactive),35.5% (inactive)
Cn1c(=O)c2c(ncn2CCO)n(C)c1=O,575,3.2% (inactive),-12.9% (inactive),102%,-46.8% (inactive),114%,-1.46,-1.4,-0.23,1.38% (inactive),-0.45 (inactive),-4.4e-05 (inactive),0.00454 (inactive),inactive,-9.91% (inactive),14.7% (inactive),34.5% (inactive)
CCCCC[C@H](O)/C=C/[C@@H]1[C@@H](CCCCCCC(=O)O)[C@@H](O)C[C@H]1O,594,-7.7% (inactive),9% (inactive),106%,-80.7% (inactive),114%,-0.368,0.536,-0.971,7.39% (inactive),-0.458 (inactive),-4e-05 (inactive),0.00481 (inactive),inactive,-6.66% (inactive),11.4% (inactive),33.8% (inactive)
COC(=O)CSc1nc(C)c(C(C)=O)cc1C#N,505,-8.8% (inactive),5.5% (inactive),86.1%,-16.5% (inactive),136%,-0.468,-1.01,-0.0332,-8.95% (inactive),-0.376 (inactive),-3.7e-05 (inactive),0.00524 (inactive),inactive,13.8% (inactive),3.96% (inactive),-12.7% (inactive)
C=CCSc1nnc2n(-c3ccccc3OC)c(=O)c3c4c(sc3n12)CCC4,578,-5.9% (inactive),15.1% (inactive),59.7%,-27% (inactive),126%,0.876,-0.888,-0.633,7.73% (inactive),-0.339 (inactive),-1.1e-06 (inactive),0.00538 (inactive),inactive,43.3% (inactive),1.81% (inactive),0.316% (inactive)
O=C(NO)c1ccccc1O,594,1.9% (inactive),-2.3% (inactive),103%,-35.8% (inactive),102%,-0.325,-0.0884,-1.2,5.79% (inactive),-0.458 (inactive),-2.4e-05 (inactive),0.00615 (inactive),inactive,-11.3% (inactive),5.89% (inactive),19.5% (inactive)
CCOC(=O)C1CCN(c2nc3ccccc3nc2C(C#N)C(=O)OCCOC)CC1 (stereo not given),436,-5.7% (inactive),12.8% (inactive),81%,-67.9% (inactive),120%,0.586,0.396,0.0352,-11.5% (inactive),-0.529 (inactive),2.1e-06 (inactive),0.00561 (inactive),inactive,-22.9% (inactive),13.3% (inactive),3.22% (inactive)
OC(CCN1CCCCC1)(c1ccccc1)c1ccccc1,674,-1.6% (inactive),-18% (inactive),108%,-75.5% (inactive),114%,0.144,-1.15,-0.931,-0.493% (inactive),-0.458 (inactive),-3.9e-05 (inactive),0.00533 (inactive),inactive,-6.75% (inactive),16.1% (inactive),48% (inactive)
CC[N+](C)(CC)CCOC(=O)C(O)(c1ccccc1)C1CCCCC1 (stereo not given),475,-3.8% (inactive),7.2% (inactive),95.4%,-15.1% (inactive),111%,-1.3,-0.403,0.0665,-4.44% (inactive),-0.515 (inactive),-2.6e-05 (inactive),0.00498 (inactive),inactive,-14% (inactive),2.1% (inactive),24.6% (inactive)
CCCC(=O)O[C@]1(C(=O)COC(C)=O)CC[C@H]2[C@@H]3C[C@H](F)C4=CC(=O)C=C[C@]4(C)[C@@]3(F)[C@@H](O)C[C@@]21C,642,-9.3% (inactive),-34.4% (inactive),61.6%,-95.2% (inactive),136%,-0.0756,-0.093,0.355,-0.493% (inactive),-0.5 (inactive),-5.5e-05 (inactive),0.00445 (inactive),inactive,9.17% (inactive),15.9% (inactive),48.2% (inactive)
Cc1[nH]c2ccc(F)cc2c(=O)c1SC(F)(F)C(F)C(F)(F)F (stereo not given),491,-1.1% (inactive),4% (inactive),77.7%,-48.3% (inactive),123%,-0.588,0.342,-0.414,2.46% (inactive),-0.42 (inactive),-3.8e-05 (inactive),0.0059 (inactive),inactive,-4.7% (inactive),14.5% (inactive),20.3% (inactive)
O=C1NC(c2cccs2)Nc2ccccc21 (stereo not given),600,-16.1% (inactive),14.1% (inactive),130%,-3.3% (inactive),140%,-1.25,-1.7,1.79,1.12% (inactive),-0.292 (inactive),-3.3e-05 (inactive),0.00756 (inactive),inactive,15.5% (inactive),-3% (inactive),0.34% (inactive)
